Test results reported in ChEMBL document CHEMBL3988442, “University of Dundee, Small-Polar-MMV Screening Library” (2021).
The campaign covered roughly 48,000 compounds. About 13,000 (27%) showed an effect of 50% or more. The list shows a part of the results.

Tested on: Wolbachia pipientis
Assay: Anti-Wolbachia Cell-Based Screen
Assay type: functional
Set-up: scale not given: in the data most compounds retested in dose-response had high values
Conditions: 5 µM

SMILES	Percent Effect [%]
NC(=O)Cc1csc(NC(=O)C2CSCCC(=O)N2)n1 (stereo not drawn)	2.989
COCCN(CC(N)=O)CC1CCCN(C2Cc3ccccc3C2)C1 (stereo not drawn)	-0.9874
CCOc1ccccc1-n1c(C2CCC2)n[nH]c1=O	114.1
CC(C(=O)NCc1ccc(N2CCCC2)nc1)n1cncn1 (stereo not drawn)	95.49
CSc1cc2c(cc1NC(=O)NCc1ccco1)OCCO2	-2.93
COCCNc1ccc(-c2noc([C@@H]3CCCN3)n2)cn1	5.755
Cc1nc(C(C)(C)C)sc1C(=O)NCCn1ccnc1	6.238
Cn1ccc(C(=O)NCc2cccc(Cn3ccnc3)c2)cc1=O	0.02977
COC1COC2(CCN(c3ccc(C#N)cc3)CC2)C1.O=C(O)C(F)(F)F (stereo not drawn)	-8.699
COc1ccc2cc(CN(C)CCc3cn[nH]c3)c(=O)[nH]c2c1	-3.299
Cc1ccnc(NC(=O)c2cccc(OCc3nnnn3C)c2)c1	92.28
O=C(Nc1ccc2scnc2c1)N1CCN([C@H]2CCCC[C@@H]2O)CC1	-4.588
O=C(CCC1CCCO1)NS(=O)(=O)c1ccc(Cl)cc1 (stereo not drawn)	-0.06204
Cc1ccccc1OCCC(=O)N1CCCC(n2cncn2)C1 (stereo not drawn)	-9.445
Cc1nc(C(C)(C)NCc2nnc(C(C)C)o2)sc1C	-6.227
O=C(c1ncccc1O)N1CCN(Cc2ccco2)C(CCO)C1 (stereo not drawn)	-8.878
CCCNS(=O)(=O)c1ccc(C(=O)NC(CC)c2cnn(C)c2)cc1 (stereo not drawn)	-2.749
CC(=O)N1CCC(c2nc(C)cc(-c3ccccc3C(=O)O)n2)CC1	83.33
Cc1n[nH]c(C)c1NC(=O)CN1CCCC(CNC(=O)C(C)(C)C)C1 (stereo not drawn)	3.245
Cn1nc(C2CCN(CC(=O)NC3CC3)CC2)n(-c2ccccc2)c1=O	1.77
Cc1ccc(S(C)(=O)=O)cc1C(=O)N1CCCC(n2cncn2)C1 (stereo not drawn)	123.8
Cn1cnc(S(=O)(=O)N2CCO[C@H]3[C@@H](OCC4CC4)CC[C@@H]32)c1	-7.379
c1cncc(CNc2ncnc3c2CCN(Cc2ccsc2)CC3)c1	-11.45

SMILES	Percent Effect [%]
Cc1ccsc1CNC(=O)Cc1c(C)nc2c(c1C)c(=O)[nH]n2C	-0.5496
Cc1n[nH]c(C)c1CNc1ccc(-c2nc(C3CC3)no2)cn1	9.439
Cn1cc(CCN2CCOC(CNc3cccnn3)C2)cn1 (stereo not drawn)	102.6
CN(C1CCN(c2ccccn2)CC1)S(=O)(=O)c1ccc(F)cc1	18.41
O=C(c1ccc2c(c1)CCO2)N1CCN(c2ncccn2)CC1	13.67
CNC(=O)c1cc2c(nc1N(C)C)CCN(C)CC2.O=C(O)C(F)(F)F.O=C(O)C(F)(F)F	0.7225
CC(=O)N1CCCN(C(=O)NCCOc2ccc3c(c2)OCO3)CC1	96.11
Cn1cccc1CNCc1nnc2n1CCCC2C(F)(F)F (stereo not drawn)	-16.29
O=c1cc(CN(Cc2ccco2)C2CC2)nc2ccc(Br)cn12	-5.391
Cn1ccnc1CN1CCOCC(Cc2ccccn2)C1 (stereo not drawn)	-4.289
O=C(c1cc(-c2cccs2)on1)N1CCCCC1Cn1cccn1 (stereo not drawn)	91.35
O=C(NCC1(N2CCOCC2)CCSC1)Nc1ccncc1 (stereo not drawn)	-3.46
CC(O)CN(c1ccccc1)S(=O)(=O)c1cc(C(=O)O)cc2c1CCC2 (stereo not drawn)	5.053
CCn1cnc(NC(=O)N2CCC(c3ccc(Cl)cc3)C2)n1 (stereo not drawn)	-2.672
c1ncn(CC2CN(CCCOc3ccc4c(c3)OCO4)CCO2)n1 (stereo not drawn)	97.52
O=C(NCC1CCCCO1)c1ccc(-c2cccs2)[nH]c1=O (stereo not drawn)	23.71
Cc1ccc(CNCCN2CCOCC2)o1	131.7
CCn1ncc2c1NC(=O)CC2c1cnc(-c2ccccn2)nc1 (stereo not drawn)	-2.059
CCN(CC)Cc1cn2c(n1)CN(C1CCOC1)CC2.O=C(O)C(F)(F)F.O=C(O)C(F)(F)F (stereo not drawn)	96.5
CS(=O)(=O)N1CCC(C(=O)N2CCOc3ccccc32)CC1	5.703
O=C(O)CCc1nc2nccc(-c3ccc(F)cc3)n2n1	119.2
Cc1cccc(-n2nc(CC(C)C)nc2CCCC(N)=O)c1	10.56
COCC1(C(=O)N2CCC(c3nccn3CC3CC3)CC2)CCC1	2.579

SMILES	Percent Effect [%]
Cc1cccc(C(=O)NCc2ccc(S(N)(=O)=O)cc2)n1	-0.8879
Cc1ccc(-n2c(COC(C)C)n[nH]c2=O)cc1	-8.363
Clc1cnccc1NCc1cccc(COC2CCOCC2)c1	-32.94
CC(C)c1ccc(OCCNC(=O)c2ccoc2)cc1	6.267
Cc1cnc(N2CCc3onc(COc4cccnc4)c3C2)nc1	88.9
Cc1cnn(CC2CN(Cc3nc(C)c4ccccc4n3)CCO2)c1 (stereo not drawn)	114.4
O=C(c1ccc2c(c1)COC2)N1CCCC(n2cncn2)C1 (stereo not drawn)	130
Cc1ncc(CNC2CCc3nc(C(C)C)nn3C2)s1 (stereo not drawn)	101
Cc1ccc(CN2CCCC(c3nnc(CN4CCCCC4)n3C)C2)s1 (stereo not drawn)	9.152
Cc1ncsc1CN1CC2(CCCC2)CC1=O	-13.29
O=C(CS(=O)(=O)Cc1nnnn1C1CC1)NCC1CC1	-6.472
COc1ccc(S(=O)(=O)NCCCc2ccc(N(C)C)cc2)cc1Cl	10.52
CC(C)N1CCOCC2(CCCN(C(=O)c3cncn3C)C2)C1.O=C(O)C(F)(F)F (stereo not drawn)	-5.769
COc1ccc(CCNC(=O)C2CC2)c(Cl)c1	-15.6
O=S(=O)(NC1CCC2(CC1)OCCO2)c1ccccc1Br	-6.742
N[C@@H]1c2ccccc2C2(CCN(C(=O)c3ccc(=O)[nH]c3)CC2)[C@H]1O	2.656
Cl.Fc1ccccc1Cn1c(C2CCNCC2)cc2cccnc21	115.9
CC(Cn1cncn1)NC(=O)Nc1ccc(F)cc1OCC1CC1 (stereo not drawn)	4.941
O=C(O)C(F)(F)F.O=C(O)[C@]12CCCN(Cc3ccsc3)C[C@H]1CN(c1ncccn1)C2	0.06928
CC(=O)N1CCN(CC(=O)N2CCN(c3cccc(C)c3)CC2)CC1	-12.32
Cc1cccc2cc(CN3CCC(N4CCCC4)CC3)c(=O)[nH]c12	-6.915
Cc1cc(CNC(=O)CC2CCN(C(C)C)CC2)n(C)n1	-16.42
